Legend:
Assay type in all cases: functional
[1] = system: Plasmodium falciparum; experiment: GSK_TCMDC: Inhibition of Plasmodium falciparum 3D7 in whole red blood cells, using parasite LDH activity as an index of growth. Test compounds present at 2uM
[2] = system: Plasmodium falciparum; experiment: GSK_TCMDC: Inhibition of Plasmodium falciparum Dd2 in whole red blood cells, using parasite LDH activity as an index of growth. Test compounds present at 2uM
[3] = system: HepG2; experiment: GSK_TCMDC: Percent inhibition of human HepG2 cell line. Test compounds present at 10uM.

O=C(/C=C/c1c[nH]c2ccccc12)NCCCCCN1CCC(c2c[nH]c3ccccc23)CC1
Inhibition [1]: 96%
Inhibition [2]: 0%
Inhibition [3]: 20%

O=C(Nc1cccc(CN2CCCN(CC3CCCCC3)CC2)c1)c1cc2ccccc2s1.O=C(O)C(F)(F)F
Inhibition [1]: 96%
Inhibition [2]: 15%
Inhibition [3]: 29%

COc1ccccc1C1CCN(C2CCC(NC(=O)/C=C/c3cc(F)c(F)cc3F)CC2)CC1 (stereo not given)
Inhibition [1]: 85%
Inhibition [2]: 0%
Inhibition [3]: 39%

CCOc1ccccc1C(=O)N1CCc2cc3nccc(N4CCN5CCC[C@H]5C4)c3cc21
Inhibition [1]: 100%
Inhibition [2]: 58%
Inhibition [3]: 4%

Cc1ccc(Nc2nc(C)cc(N3CCN(CCc4ccccc4)CC3)n2)cc1
Inhibition [1]: 93%
Inhibition [2]: 6%
Inhibition [3]: 6%

Cc1noc(C)c1-c1ccc2c(Nc3ccccc3C(C)(C)C)c(C(=O)NCc3ccc(C(F)(F)F)cc3)cnc2c1.Cl
Inhibition [1]: 99%
Inhibition [2]: 50%
Inhibition [3]: 30%

Cc1ccc(-c2nn3c(O)c4c(nc3c2C)CCCC4)cc1
Inhibition [1]: 97%
Inhibition [2]: 87%
Inhibition [3]: 16%

COC(=O)c1ccc(NC(=O)Nc2ccc(Cn3ncc(N4CCCNCC4)c(Cl)c3=O)cc2)cc1.O=C(O)C(F)(F)F
Inhibition [1]: 83%
Inhibition [2]: 43%
Inhibition [3]: 0%

Cl.O=C(NCCCCN1CCC(c2ccc3c(c2OC(=O)c2ccc(NC(=O)c4ccc(Cl)cc4)cc2)CCCC3)CC1)c1ccc(NC(=O)c2ccc(Cl)cc2)cc1
Inhibition [1]: 100%
Inhibition [2]: 99%
Inhibition [3]: 62%

COc1ccc(Nc2nccc(NCCNC(=O)Nc3cc(C)ccc3C)n2)cc1
Inhibition [1]: 85%
Inhibition [2]: 0%
Inhibition [3]: 10%

From ChEMBL document CHEMBL1157539, “Thousands of chemical starting points for antimalarial lead identification” (Nature, 2010)
